These results are taken from PubChem BioAssay (EPA / NIEHS).

For test [1], the target named is human Esterase Plasma (ES), BCHE (gene 590) (UniProt P06276). Nature of the test: NVS_ENZ_hES: NovaScreen (NVS) Enzymatic Assay for human Esterase Plasma (ES) (AID 2283157). The method, boiled down:
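Chemicals were added to plasma-extracted human enzyme in a cell-free format, and activity was read colorimetrically after 0.25 hour. Activity loss was referenced to DMSO; concentration-response top dose was 50 uM.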

Test [2] has as its target human Ephrin type-A Receptor 1 (EphA1), EPHA1 (gene 2041) (UniProt P21709). Nature of the test: NVS_ENZ_hEphA1: NovaScreen (NVS) Enzymatic Assay for human Ephrin type-A Receptor 1 (EphA1) (AID 2283158).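 Also: activity is signal loss versus DMSO meaning EphA1 kinase inhibition.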 The method, boiled down: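 Here the EphA1 protein is recombinant and the substrate fluorescent, with electrophoretic separation before fluorescence detection at 1 hour. Signal loss against DMSO defines activity; plate controls included; follow-up concentration series reach 50 uM.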

Test [3] deals with Glycogen synthase kinase-3 beta (Homo sapiens) (UniProt P49841). Nature of the test: NVS_ENZ_hGSK3b: NovaScreen (NVS) Enzymatic Assay for human Glycogen Synthase Kinase-3 beta (GSK3b) (AID 2283165). An outline of the steps:
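Recombinant enzyme with specific fluorescent substrate, 1 h, product separated by electrophoretic mobility shift. Primary duplicate screen at 25 uM; actives (e.g. 30% inhibition) followed in singleton concentration-response to 50 uM. Signal loss fitted versus DMSO.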

The target in test [4] is human Phosphodiesterase 4A1 (PDE4A1), PDE4A (gene 5141) (UniProt P27815). The test can be described thus: NVS_ENZ_hPDE4A1: NovaScreen (NVS) Enzymatic Assay for human Phosphodiesterase 4A1 (PDE4A1) (AID 2283191). An outline of the steps: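 Cell-free recombinant human PDE4A1 with fluorescent substrate; product separated by electrophoretic mobility shift, 1 h. Screened at 25 uM, then up to 50 uM in concentration-response; loss of signal fitted against DMSO.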

Test [5] concerns the target human Phosphodiesterase 5 (PDE5), PDE5A (gene 8654) (UniProt O76074). The test can be described thus: NVS_ENZ_hPDE5: NovaScreen (NVS) Enzymatic Assay for human Phosphodiesterase 5 (PDE5) (AID 2283194). The method, boiled down: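 Recombinant human PDE5 with specific substrate, read 1 h after dosing by fluorescence with electrophoretic mobility-shift separation of substrate and product. Initial single-concentration duplicate screen at 25 uM, actives followed in concentration series; loss of activity versus DMSO.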

Test [6] concerns the target human Matrix Metalloproteinase-9 (MMP9), MMP9 (gene 4318) (UniProt P14780). The test can be described thus: NVS_ENZ_hMMP9: NovaScreen (NVS) Enzymatic Assay for human Matrix Metalloproteinase-9 (MMP9) (AID 2283190).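 Also: cell-free recombinant MMP9 protease activity read by fluorescent substrate signal; active means inhibition seen as loss of fluorescence signal versus DMSO.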 The method, boiled down: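 Cell-free fluorescence-intensity enzyme activity assay using extracted protein, read 1 h after dosing. Loss of signal versus DMSO baseline indicates inhibition; primary screen in duplicate at 25 uM, actives followed up in concentration series.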

The target of test [7] is human MAP Kinase-Activated Protein Kinase 2 (MAPKAPK2), MAPKAPK2 (gene 9261) (UniProt P49137). The test can be described thus: NVS_ENZ_hMAPKAPK2: NovaScreen (NVS) Enzymatic Assay for human MAP Kinase-Activated Protein Kinase 2 (MAPKAPK2) (AID 2283178). The method, boiled down:
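Cell-free recombinant human MAPKAPK2 activity measured by fluorescence with electrophoretic mobility shift separation of substrate and product, 1 hr after dosing. Loss of signal versus DMSO; primary screen at 25 uM, concentration-response up to 50 uM.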

The target of test [8] is Collagenase 3 (Homo sapiens) (UniProt P45452). Nature of the test: NVS_ENZ_hMMP13: NovaScreen (NVS) Enzymatic Assay for human Matrix Metalloproteinase-13 (MMP13) (AID 2283182). The method, boiled down: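 Recombinant MMP13 cleaving fluorescent substrate, cell-free, measured 1 h after dosing. Primary duplicate screen at 25 uM; actives tested in concentration-response up to 50 uM; loss of signal relative to DMSO.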

For test [9], the target named is human Matrix Metalloproteinase-7 (MMP7), MMP7 (gene 4316) (UniProt P09237). Nature of the test: NVS_ENZ_hMMP7: NovaScreen (NVS) Enzymatic Assay for human Matrix Metalloproteinase-7 (MMP7) (AID 2283183). An outline of the steps:
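Cell-free fluorescence enzymatic assay read 1 h after compound addition, activity loss analyzed against DMSO. Primary duplicate testing at 25 uM; compounds meeting threshold rerun in singleton concentration-response up to 50 uM.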

Test [10] concerns the target human Matrix Metalloproteinase-2 (MMP2), MMP2 (gene 4313) (UniProt P08253). The test can be described thus: NVS_ENZ_hMMP2: NovaScreen (NVS) Enzymatic Assay for human Matrix Metalloproteinase-2 (MMP2) (AID 2283184). The method, boiled down:
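Cell-free recombinant MMP2 activity with a fluorescent substrate, read 1 h after dosing. Primary screen in duplicate at 25 uM; actives then run in concentration series; loss of signal fitted versus DMSO.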

In test [11] the target is human Matrix Metalloproteinase-3 (MMP3), MMP3 (gene 4314) (UniProt P08254). The test can be described thus: NVS_ENZ_hMMP3: NovaScreen (NVS) Enzymatic Assay for human Matrix Metalloproteinase-3 (MMP3) (AID 2283185). The method, boiled down:
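Cell-free recombinant human MMP3 activity, fluorescence intensity read 1 h after dosing. Primary screen duplicate at 25 uM, actives retested in concentration series; loss of signal vs DMSO baseline.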

The target in test [12] is human Janus Kinase 2 (Jak2), JAK2 (gene 3717) (UniProt O60674). Nature of the test: NVS_ENZ_hJak2: NovaScreen (NVS) Enzymatic Assay for human Janus Kinase 2 (Jak2) (AID 2283169). An outline of the steps:
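Cell-free recombinant human JAK2 enzyme activity assay, fluorescence/electrophoretic mobility shift read 1 h after dosing. Screened in duplicate at 25 uM, then concentration-response up to 50 uM; activity as signal loss relative to DMSO.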

In test [13] the target is human Phosphodiesterase 10 (PDE10), PDE10A (gene 10846) (UniProt Q9Y233). The test can be described thus: NVS_ENZ_hPDE10: NovaScreen (NVS) Enzymatic Assay for human Phosphodiesterase 10 (PDE10) (AID 2283195). The method, boiled down: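 PDE10A, cell-free; 1 h incubation; fluorescence intensity + electrophoretic mobility shift separating substrate/product; DMSO = baseline; 25 uM duplicate primary, CRC up to 50 uM.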

The target of test [14] is human c-Jun N-terminal Kinases (JNK2), MAPK9 (gene 5601) (UniProt P45984). The test can be described thus: NVS_ENZ_hJNK2: NovaScreen (NVS) Enzymatic Assay for human c-Jun N-terminal Kinases (JNK2) (AID 2283171). The method, boiled down:
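Cell-free recombinant human JNK2 activity assay; fluorescent substrate and product separated by electrophoretic mobility shift, read 1 h after dosing. Primary duplicate screen at 25 uM; actives run in concentration-response up to 50 uM, relative to DMSO.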

Test [15] addresses Mitogen-activated protein kinase 3 (Homo sapiens) (UniProt P27361). Nature of the test: NVS_ENZ_hMAPK3: NovaScreen (NVS) Enzymatic Assay for human Mitogen-Activated Protein Kinase 3 (MAPK 3) (AID 2283177). An outline of the steps:
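Cell-free enzymatic assay with recombinant protein and specific substrate; fluorescence and electrophoretic mobility shift read-out 1 h after dosing. Primary screen duplicate at 25 uM; actives then run in concentration-response up to 50 uM, loss of signal versus DMSO.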

Test [16] deals with human Mitogen- and Stress-activated Protein Kinase-1 (Msk1), RPS6KA5 (gene 9252) (UniProt O75582). The test can be described thus: NVS_ENZ_hMsk1: NovaScreen (NVS) Enzymatic Assay for human Mitogen- and Stress-activated Protein Kinase-1 (Msk1) (AID 2283187). An outline of the steps: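 Recombinant kinase with fluorescent substrate; product separated by electrophoretic mobility shift, read 1 h after dosing. Screened in duplicate at 25 uM; hits (e.g. ≥30% inhibition) tested in concentration–response up to 50 uM. DMSO baseline.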

For test [17], the target named is human Insulin Receptor (InsR), INSR (gene 3643) (UniProt P06213). The test can be described thus: NVS_ENZ_hInsR: NovaScreen (NVS) Enzymatic Assay for human Insulin Receptor (InsR) (AID 2283168). The method, boiled down: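 Fluorescent substrate phosphorylation by recombinant kinase, product resolved by electrophoretic mobility shift, read 1 h after dosing. Screened in duplicate at 25 uM; hits (e.g., 30% inhibition) run in concentration-response to 50 uM; DMSO as baseline.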

Molecules are shown by their SMILES. Inconclusive results are not listed. The source made the active and inactive calls. The calls were made as follows: active = hit-call score of the fitted dose curve at least 0.9, where 1 is the maximum; inconclusive = response in the unintended direction; inactive = score below 0.9.

human Matrix Metalloproteinase-9 (MMP9), MMP9 (gene 4318), sequence (P14780 whole entry, looked up): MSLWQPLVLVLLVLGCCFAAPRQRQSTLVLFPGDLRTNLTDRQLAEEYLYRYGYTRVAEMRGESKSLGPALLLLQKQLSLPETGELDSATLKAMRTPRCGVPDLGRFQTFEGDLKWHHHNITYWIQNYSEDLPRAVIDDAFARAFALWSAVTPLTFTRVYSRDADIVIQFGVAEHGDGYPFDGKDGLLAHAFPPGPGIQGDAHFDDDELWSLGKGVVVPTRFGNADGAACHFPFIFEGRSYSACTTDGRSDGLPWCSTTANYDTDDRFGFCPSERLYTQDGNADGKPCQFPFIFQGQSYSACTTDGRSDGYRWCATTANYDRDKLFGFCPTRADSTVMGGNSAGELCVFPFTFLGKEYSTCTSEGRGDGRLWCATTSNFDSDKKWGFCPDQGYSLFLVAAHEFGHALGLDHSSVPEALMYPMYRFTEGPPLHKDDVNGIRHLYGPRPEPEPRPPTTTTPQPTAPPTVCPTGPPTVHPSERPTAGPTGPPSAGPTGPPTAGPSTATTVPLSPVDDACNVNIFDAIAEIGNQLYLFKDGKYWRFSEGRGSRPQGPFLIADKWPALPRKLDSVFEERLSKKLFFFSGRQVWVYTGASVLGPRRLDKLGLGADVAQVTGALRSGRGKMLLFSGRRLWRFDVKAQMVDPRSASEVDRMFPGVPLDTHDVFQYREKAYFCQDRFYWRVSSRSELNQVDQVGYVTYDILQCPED
human Matrix Metalloproteinase-2 (MMP2), MMP2 (gene 4313), sequence (P08253 whole entry, looked up): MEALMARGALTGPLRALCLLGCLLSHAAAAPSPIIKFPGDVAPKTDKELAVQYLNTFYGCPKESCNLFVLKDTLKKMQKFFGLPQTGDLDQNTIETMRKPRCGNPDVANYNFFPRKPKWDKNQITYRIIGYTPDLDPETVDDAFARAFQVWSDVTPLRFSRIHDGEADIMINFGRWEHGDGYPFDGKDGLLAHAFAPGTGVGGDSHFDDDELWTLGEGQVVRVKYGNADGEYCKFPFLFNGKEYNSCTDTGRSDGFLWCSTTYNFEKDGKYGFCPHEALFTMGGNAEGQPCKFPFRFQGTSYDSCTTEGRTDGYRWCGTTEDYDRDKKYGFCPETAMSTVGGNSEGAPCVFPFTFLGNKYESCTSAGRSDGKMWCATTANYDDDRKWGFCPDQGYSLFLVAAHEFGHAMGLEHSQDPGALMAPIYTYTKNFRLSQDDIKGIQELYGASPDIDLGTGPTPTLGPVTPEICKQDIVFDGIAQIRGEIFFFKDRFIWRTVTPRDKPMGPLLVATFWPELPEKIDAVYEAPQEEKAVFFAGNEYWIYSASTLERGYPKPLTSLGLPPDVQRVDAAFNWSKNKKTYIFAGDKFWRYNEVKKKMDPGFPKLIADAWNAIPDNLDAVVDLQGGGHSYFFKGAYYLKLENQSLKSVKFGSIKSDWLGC
human Janus Kinase 2 (Jak2), JAK2 (gene 3717), sequence (O60674 whole entry, looked up): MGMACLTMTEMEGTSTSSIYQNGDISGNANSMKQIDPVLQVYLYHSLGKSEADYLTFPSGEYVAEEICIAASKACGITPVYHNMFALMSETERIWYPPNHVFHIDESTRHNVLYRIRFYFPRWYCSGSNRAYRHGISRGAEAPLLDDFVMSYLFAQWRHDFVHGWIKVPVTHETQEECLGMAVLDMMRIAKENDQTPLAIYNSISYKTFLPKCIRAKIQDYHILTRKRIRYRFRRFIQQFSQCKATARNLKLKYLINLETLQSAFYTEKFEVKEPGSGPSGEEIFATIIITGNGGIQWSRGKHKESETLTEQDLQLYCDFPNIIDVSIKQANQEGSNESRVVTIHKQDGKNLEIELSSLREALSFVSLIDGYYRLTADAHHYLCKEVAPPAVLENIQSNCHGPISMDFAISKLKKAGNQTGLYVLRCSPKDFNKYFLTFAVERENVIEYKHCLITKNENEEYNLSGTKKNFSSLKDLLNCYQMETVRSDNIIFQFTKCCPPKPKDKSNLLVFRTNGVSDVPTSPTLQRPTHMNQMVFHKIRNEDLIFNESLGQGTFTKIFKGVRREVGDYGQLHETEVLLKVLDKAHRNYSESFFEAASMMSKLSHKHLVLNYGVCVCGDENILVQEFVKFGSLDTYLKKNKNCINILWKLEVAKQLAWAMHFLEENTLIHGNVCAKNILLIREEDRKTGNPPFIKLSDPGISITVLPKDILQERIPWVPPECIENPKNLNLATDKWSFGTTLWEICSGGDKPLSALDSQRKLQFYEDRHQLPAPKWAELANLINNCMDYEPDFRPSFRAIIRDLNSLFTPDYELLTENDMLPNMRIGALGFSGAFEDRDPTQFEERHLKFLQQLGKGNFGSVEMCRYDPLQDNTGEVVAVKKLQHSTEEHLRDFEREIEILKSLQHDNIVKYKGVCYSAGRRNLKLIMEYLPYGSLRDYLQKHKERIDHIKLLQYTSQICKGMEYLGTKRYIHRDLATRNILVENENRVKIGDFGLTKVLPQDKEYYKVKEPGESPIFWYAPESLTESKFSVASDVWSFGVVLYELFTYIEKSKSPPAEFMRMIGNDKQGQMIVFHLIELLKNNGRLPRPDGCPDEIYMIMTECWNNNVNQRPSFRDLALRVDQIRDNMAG
human Esterase Plasma (ES), BCHE (gene 590), sequence (P06276 whole entry, looked up): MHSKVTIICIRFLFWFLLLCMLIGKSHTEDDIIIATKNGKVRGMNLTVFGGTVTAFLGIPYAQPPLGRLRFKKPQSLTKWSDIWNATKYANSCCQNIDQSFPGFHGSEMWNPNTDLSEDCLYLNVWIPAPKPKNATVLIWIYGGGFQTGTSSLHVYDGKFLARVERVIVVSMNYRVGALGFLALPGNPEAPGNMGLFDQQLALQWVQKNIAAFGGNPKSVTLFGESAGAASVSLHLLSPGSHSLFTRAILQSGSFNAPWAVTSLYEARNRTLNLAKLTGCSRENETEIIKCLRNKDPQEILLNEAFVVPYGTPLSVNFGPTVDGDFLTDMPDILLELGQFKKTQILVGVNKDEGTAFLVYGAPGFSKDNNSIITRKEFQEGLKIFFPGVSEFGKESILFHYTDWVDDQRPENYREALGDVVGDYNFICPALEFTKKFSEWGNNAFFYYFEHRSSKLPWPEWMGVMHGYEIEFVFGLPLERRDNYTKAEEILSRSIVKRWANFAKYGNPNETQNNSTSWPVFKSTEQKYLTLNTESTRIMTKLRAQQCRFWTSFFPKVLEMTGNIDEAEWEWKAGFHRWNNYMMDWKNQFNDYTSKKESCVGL
human Matrix Metalloproteinase-7 (MMP7), MMP7 (gene 4316), sequence (P09237 whole entry, looked up): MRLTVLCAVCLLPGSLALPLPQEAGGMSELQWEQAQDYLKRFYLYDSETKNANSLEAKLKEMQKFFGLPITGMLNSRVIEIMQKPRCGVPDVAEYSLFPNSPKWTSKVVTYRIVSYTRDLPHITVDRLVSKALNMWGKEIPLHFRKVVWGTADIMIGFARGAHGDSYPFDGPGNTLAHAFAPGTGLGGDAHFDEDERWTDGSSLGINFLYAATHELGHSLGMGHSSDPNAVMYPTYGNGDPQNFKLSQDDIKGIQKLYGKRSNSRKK
human Phosphodiesterase 4A1 (PDE4A1), PDE4A (gene 5141), sequence (P27815 whole entry, looked up): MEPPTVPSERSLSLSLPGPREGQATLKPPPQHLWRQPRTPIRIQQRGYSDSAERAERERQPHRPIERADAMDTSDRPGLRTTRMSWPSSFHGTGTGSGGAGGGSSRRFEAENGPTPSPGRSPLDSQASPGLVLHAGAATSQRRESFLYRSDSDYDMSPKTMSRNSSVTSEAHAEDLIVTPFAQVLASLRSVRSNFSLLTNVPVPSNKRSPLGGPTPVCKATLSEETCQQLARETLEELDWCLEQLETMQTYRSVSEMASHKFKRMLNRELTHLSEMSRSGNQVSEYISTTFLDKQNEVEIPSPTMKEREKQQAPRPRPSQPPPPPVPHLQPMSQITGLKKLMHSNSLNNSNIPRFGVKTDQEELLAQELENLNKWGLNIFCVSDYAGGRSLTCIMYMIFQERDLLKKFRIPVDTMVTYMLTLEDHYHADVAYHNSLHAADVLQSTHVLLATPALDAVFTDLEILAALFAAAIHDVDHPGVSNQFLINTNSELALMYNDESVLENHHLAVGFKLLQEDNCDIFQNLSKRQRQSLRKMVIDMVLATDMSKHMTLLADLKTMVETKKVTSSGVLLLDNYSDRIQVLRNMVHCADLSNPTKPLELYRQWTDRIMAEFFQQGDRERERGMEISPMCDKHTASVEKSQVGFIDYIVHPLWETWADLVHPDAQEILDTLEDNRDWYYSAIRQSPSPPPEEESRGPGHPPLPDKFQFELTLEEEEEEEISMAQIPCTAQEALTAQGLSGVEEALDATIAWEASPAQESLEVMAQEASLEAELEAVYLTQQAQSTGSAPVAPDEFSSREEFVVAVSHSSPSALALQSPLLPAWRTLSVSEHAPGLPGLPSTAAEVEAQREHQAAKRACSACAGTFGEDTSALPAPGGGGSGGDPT
human MAP Kinase-Activated Protein Kinase 2 (MAPKAPK2), MAPKAPK2 (gene 9261), sequence (P49137 whole entry, looked up): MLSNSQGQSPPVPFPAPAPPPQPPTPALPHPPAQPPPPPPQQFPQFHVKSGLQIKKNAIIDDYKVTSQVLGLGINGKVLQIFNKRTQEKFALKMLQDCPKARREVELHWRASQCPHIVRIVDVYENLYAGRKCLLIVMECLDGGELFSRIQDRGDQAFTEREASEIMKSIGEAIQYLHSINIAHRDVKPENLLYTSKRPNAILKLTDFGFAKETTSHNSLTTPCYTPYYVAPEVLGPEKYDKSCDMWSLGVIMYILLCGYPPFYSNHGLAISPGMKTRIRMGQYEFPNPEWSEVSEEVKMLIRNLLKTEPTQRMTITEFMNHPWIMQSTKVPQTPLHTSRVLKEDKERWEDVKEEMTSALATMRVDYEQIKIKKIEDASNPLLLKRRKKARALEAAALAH
Mitogen-activated protein kinase 3 (Homo sapiens), sequence (P27361 whole entry, looked up): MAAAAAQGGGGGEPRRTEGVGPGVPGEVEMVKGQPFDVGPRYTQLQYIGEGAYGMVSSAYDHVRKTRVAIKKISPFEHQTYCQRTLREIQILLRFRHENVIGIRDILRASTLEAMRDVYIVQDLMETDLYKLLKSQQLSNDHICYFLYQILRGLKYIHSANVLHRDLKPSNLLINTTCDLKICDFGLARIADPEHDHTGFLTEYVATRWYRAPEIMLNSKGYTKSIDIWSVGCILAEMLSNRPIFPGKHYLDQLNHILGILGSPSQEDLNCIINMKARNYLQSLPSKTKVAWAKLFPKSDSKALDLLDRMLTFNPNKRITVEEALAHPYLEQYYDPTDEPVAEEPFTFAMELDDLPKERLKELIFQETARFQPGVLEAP

Usually AC50 stands for the midpoint of the concentration-response curve, whichever way the signal moves. `Clc1cc(Cl)c2c(c1)N=C1CCCCCN1C2`: the AC50 in test [1] is 13.7 µM (active). Also, the result in test [2], in test [3], in test [4] and in [5] was inactive.
As for `COc1cccc([C@H](O)C2CCN(CCc3ccc(F)cc3)CC2)c1OC`, the AC50 in test [1] was 18.2 µM (active). Moreover, the molecule was called inactive in test [4] and in test [5].
`COc1ccc2cc(S(=O)(=O)N[C@H](CC(=O)N[C@H](Cc3ccc(CN4[C@H](C)CCC[C@@H]4C)cc3)C(=O)N(C)C(C)C)c3ccc4c(c3)OCO4)ccc2c1`: the AC50 in test [1] is 7.52 µM (active). In addition, the molecule was called inactive in test [3] and in test [6].
For `Cc1cc2c(cc1C(F)(F)F)N(C(=O)Nc1ccc(Oc3cccnc3C)nc1)CC2`, in test [7], the molecule was classed as inactive.
With `Cc1cc(F)ccc1-c1cc(N2CC[C@@H](O)[C@H]2CO)ncc1N(C)C(=O)C(C)(C)c1cc(C(F)(F)F)cc(C(F)(F)F)c1`, in [5], the AC50 is 4.05 µM (active).
Turning to `CO[C@H]1/C=C/O[C@@]2(C)Oc3c(C)c(O)c4c(O)c(c(/C=N/N5CCN(C)CC5)c(O)c4c3C2=O)NC(=O)/C(C)=C\C=C\[C@H](C)[C@H](O)[C@@H](C)[C@@H](O)[C@@H](C)[C@H](OC(C)=O)[C@@H]1C`, the molecule was classed as inactive in test [8], in test [9] and in [10].
As to `CC[C@H](NC(=O)c1cc(F)ccc1NS(=O)(=O)c1cccc2cccnc12)c1ccccc1`, in test [5], the result was inactive.
As for `CCCCCCCCCCCC[N+](C)(C)C`, in [10], the result was inactive.
With `O=C(O)c1ccccc1-n1cc(C(=O)O)c(=O)c2cc(Nc3c(F)cc(F)cc3Cl)c(Cl)cc21`, the molecule was classed as inactive in test [3]. Further, the AC50 in test [11] is 21.8 µM (active).
Regarding `CCN(Cc1cccc(S(=O)(=O)O)c1)c1ccc(C(=C2C=CC(=[N+](CC)Cc3cccc(S(=O)(=O)O)c3)C=C2)c2ccccc2S(=O)(=O)[O-])cc1`, the AC50 was 12.4 µM (active) in [12], 10.3 µM (active) in test [10] and 16.1 µM (active) in test [11].
With `O=C(O)Cc1cc(I)c(Oc2ccc(O)c(I)c2)c(I)c1`, the result in [12] and in [11] was inactive. In addition, the half-maximal activity concentration (AC50) in [13] was 3.32 µM (active).
For `CCCC(=O)OCCC(C)C`, the result in test [14] and in test [15] was inactive.
Consider `CC(C)(C)c1csc(-c2cc3cc(OCc4ccccc4CC(=O)O)ccc3o2)n1`, for which the AC50 in test [12] is 0.00515 µM (active). Also, the outcome in test [15] and in test [5] was inactive.
With `CC(C)(c1cc(Br)c(O)c(Br)c1)c1cc(Br)c(O)c(Br)c1`, the molecule was called inactive in [10].
On to `O=C1CCC(C2CCCCC2)CC1`, for which the call in [11] was inactive.
As to `CCCOC(=O)c1cc(O)c(O)c(O)c1`, in [11], the concentration at half-maximal activity (AC50) was 11.9 µM (active).
Regarding `CCCCCCCCOc1ccc(C(=O)c2ccccc2)c(O)c1`, the result in test [11] was inactive.
As to `CCO[Si](CCCNC(N)=O)(OCC)OCC`, the molecule was called inactive in test [12].
With `O=C(Nc1ccc(Cl)cc1)Nc1ccc(Cl)c(Cl)c1`, the molecule was called inactive in [4].
Consider `O=C(O)Cn1c(=O)n(Cc2ccc(Br)cc2F)c(=O)c2ccc(Cl)cc21`, for which, in test [9], the outcome was inactive.
For `CCCCCCCCOC(=O)c1cc(O)c(O)c(O)c1`, the outcome in [3] and in test [7] was inactive. The AC50 in [8] is 2.83 µM (active); in test [9], 22.1 µM (active); in test [10], 1.47 µM (active); in test [11] it was 5.82 µM (active); in test [6] it was 1.09 µM (active).
As for `COCC(C)OCC(C)OCC(C)O` (configuration not stated), the molecule was called inactive in test [8] and in [9].
As to `O=C(O)c1ccccc1C(=O)OCc1ccccc1`, the molecule was called inactive in [12] and in test [16].
As to `CC1=CC(=O)/C(=C(/C)O)C(=O)O1`, the molecule was called inactive in [3].
With `OC12N=C(c3ccccc3)SC1Cc1cc(Cl)ccc12` (configuration not stated), the call in test [3] was inactive.
On to `OCCO`, for which, in test [17], the call was inactive.
Regarding `O=C(OCCCCCCOC(=O)c1ccccc1)c1ccccc1`, the molecule was classed as inactive in [12].
Turning to `O=C=NCCCCCCN=C=O`, in test [6], the result was inactive.
`CN1C(=O)N(c2ccccc2Br)Cc2cnc(Nc3ccc4c(c3)OCC(CO)O4)nc21` (configuration not stated): the AC50 in test [3] is 7.73 µM (active); in test [4], 6.38 µM (active); in [13], 1.09 µM (active). Also, the molecule was called inactive in [7] and in test [11].
On to `c1ccc2ccccc2c1`, for which the result in [15] and in test [16] was inactive.
Consider `Cc1oc2c(NC(=O)c3c(Cl)cccc3Cl)cccc2c1C(C)(C)O`, for which, in test [7], the result was inactive.
